What follows are compounds tested on T1, ASK2. Conditions: concentration: 1 μM, replicates: in singlicate; n = 1.
T1 construct: gene MAP3K6
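Note: KINOMEscan kinase panel screen.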

Compound	%Inh
COc1cc(Nc2nccc(N3CCC(NS(=O)(=O)c4ccc(NC(C)=O)cc4)CC3)n2)cc(OC)c1OC [GSK1379825]	9%
Cc1cc(-c2ccnc(Nc3cccc(C#N)c3)n2)cc(C)c1O [GSK1440913]	11%
Cc1ccc(C)c(NC(=O)Nc2ccc(C)c(-c3ccc(C(=O)Nc4ccncc4)cc3)c2)c1 [GSK1398473]	0%
CN(C)CCNS(=O)(=O)c1ccc(-c2ccnc3[nH]ccc23)cc1 [GSK977620]	23%
O=C(Nc1n[nH]c2nc(-c3cccc(O)c3)ccc12)C1CC1 [SB-711805]	0%
COc1cccc(C2=C(Nc3cccc(O)c3)C(=O)NC2=O)c1 [SB-390771]	0%
CSc1ccc(NC2=C(c3ccc(Cl)cc3)C(=O)NC2=O)cc1 [SB-317658]	25%
Cc1ccc(O)cc1Nc1ccnc2cc(-c3ccc(CN4CCCCC4)o3)ccc12 [GW557777]	0%
Fc1cc(Cl)ccc1Nc1ccnc2cc(-c3ccc(CN4CCOCC4)o3)ccc12 [GW560109]	8%
COC(=O)Nc1nc2ccc(Oc3ccc(NC(=O)Nc4cc(C(F)(F)F)ccc4F)cc3)cc2[nH]1.Cl [GW654607]	15%
CN(c1ccc(NC(=O)N2CCN(CCCN3CCOCC3)CC2)cc1)c1ccnc(Nc2ccc(CS(C)(=O)=O)cc2)n1.Cl [GW830899]	0%
CCn1c(-c2nonc2N)nc2c(-c3ccccc3)ncc(OCCCN)c21.O=C(O)C(F)(F)F.O=C(O)C(F)(F)F [GSK260205]	0%
COc1cc(Nc2nccc(N3CCC(NC(=O)Nc4ccc5c(c4)OCO5)C3)n2)cc(OC)c1OC (stereo not shown) [GSK1379766]	12%
Cc1ccc(NC(=O)c2ccnc(N3CCCCC3)c2)cc1-c1ccc(C(=O)NCC2CC2)cc1 [GW775610]	0%
COC(=O)Nc1nc2ccc(Oc3ccc(CC(=O)Nc4cc(C(F)(F)F)ccc4F)cc3)cc2[nH]1 [GW680903]	0%
COc1ccc(NC(=O)c2ccoc2)cc1-c1ccc(C(=O)NCC2CC2)cc1 [GW810437]	0%
Cc1cccc(Nc2nc(NCCN)ncc2C(N)=O)c1 [GSK1292139]	8%
Cl.N#CCc1ccc(Nc2nccc(Nc3ccc(Oc4ccccc4)cc3)n2)cc1 [GW639905]	7%
Fc1cc(Cl)ccc1Nc1ccnc2cc(-c3ccc(CN4CCSCC4)o3)ccc12 [GW560106]	0%

Compound	%Inh
NCCC(NC(=O)c1cc(Br)c(-c2ccnc3[nH]ccc23)s1)c1ccccc1.O=C(O)C(F)(F)F.O=C(O)C(F)(F)F (stereo not shown) [GSK1307810]	11%
O=C(O)C(F)(F)F.O=c1[nH]ccc2nc(N[C@@H]3CCNC3)nc(Nc3ccc4c(c3)S(=O)(=O)CC4)c12 [GSK2181306]	38%
Cc1ccccc1CC(=O)N1CCc2cc(-c3cn(C)c4ncnc(N)c34)ccc21 [GSK2603346]	6%
CCNC(=O)/C=C/c1n[nH]c2cc(Sc3ccccc3C(=O)NC)ccc12	0%
Nc1ncc(-c2ccc3nccc(-c4ccncc4)c3c2)cc1S(=O)(=O)N1CCCCC1 [GSK1693850]	0%
CS(=O)(=O)c1cccc(CNc2nc(Nc3ccc4c(c3)CCC(=O)N4)ncc2C(F)(F)F)c1	0%
COc1ccc(C)c(Nc2ccnc(Nc3ccc(-c4cnc[nH]4)cc3)n2)c1.Cl [GW784041]	0%
O=C(O)C(F)(F)F.O=c1[nH]ccc2nc(N[C@@H]3CCNC3)nc(Nc3cc(Cl)cc(Cl)c3)c12 [GSK2188764]	4%
Cl.Cl.NC(CNC(=O)c1cc(Br)c(-c2ccnc3[nH]ccc23)s1)c1ccccc1 (stereo not shown) [GSK1322949]	20%
COC(=O)Nc1nc2cc(Oc3ccc(NC(=O)Nc4cccc(SC)c4)cc3)ccc2[nH]1.Cl [GW697999]	0%
CCOc1nccc(-c2c(-c3ccc(F)cc3)ncn2C2CCNCC2)n1 [SB-249175]	0%
Cl.Cl.NCC(NC(=O)c1cc(-c2cccnc2)c(-c2ccnc3[nH]ccc23)s1)c1ccccc1 (stereo not shown) [GSK1323434]	16%
Nc1ncnc2scc(-c3ccc(NC(=O)Cc4cc(F)ccc4F)cc3)c12.O=C(O)C(F)(F)F [SB-731254-M]	21%
Cn1cc(-c2ccc3c(c2)CCN3C(=O)Cc2cc(F)cc(C(F)(F)F)c2)c2c(N)ncnc21 [GSK2635225]	0%
COc1cccc2c(-c3ccncc3)c(-c3ccc(F)cc3)nn12 [GW468513]	0%
COc1cccc(NC(=O)NCCNc2ccnc(Nc3ccc(F)cc3)n2)c1 [GSK1379879]	0%
Cn1cc(-c2ccc3c(c2)CCN3C(=O)Cc2cc(F)cc(F)c2F)c2c(N)ncnc21 [GSK2634140]	0%
CN(C)CCOc1ccc(-c2cc(-c3ccc(Cl)c(O)c3)c(-c3ccncc3)[nH]2)cc1.Cl.Cl [SB-684387]	0%

Source: paper PMC5540273 (PLoS ONE, 2017)
